# Data reported in PubChem BioAssay AID729 (The Scripps Research Institute Molecular Screening Center, 2007).
# In all, about 97,000 compounds went through this assay and about 450 (0.46%) were called active. The full list was thinned out, with actives kept by preference. Unmarked numbers belong to inactive results. No stated cut-off is given here; in the data, active means activation above about 16%; inactive means the rest.
# Target: Sphingosine 1-phosphate receptor 2 (Homo sapiens) (UniProt O95136)
# Assay: activation of human S1P2 receptor – cell-based, primary screen (AID 729);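 further: 0% = vehicle low control and 100% = maximal reference agonist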
# Details: S1P2-expressing cell line, agonist reporter read-out; at 4.5 µM; stronger effect = higher value
# Sequence of Sphingosine 1-phosphate receptor 2 (Homo sapiens) (O95136 whole entry, looked up): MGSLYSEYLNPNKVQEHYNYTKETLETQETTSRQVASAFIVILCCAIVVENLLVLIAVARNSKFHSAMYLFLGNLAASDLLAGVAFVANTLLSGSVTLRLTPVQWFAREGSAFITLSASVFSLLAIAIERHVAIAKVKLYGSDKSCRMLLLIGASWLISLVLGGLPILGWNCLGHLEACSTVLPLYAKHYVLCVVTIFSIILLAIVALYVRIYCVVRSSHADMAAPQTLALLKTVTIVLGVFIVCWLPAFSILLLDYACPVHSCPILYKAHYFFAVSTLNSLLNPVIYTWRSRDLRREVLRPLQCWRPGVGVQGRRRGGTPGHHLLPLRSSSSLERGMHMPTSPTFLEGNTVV
row,SMILES,activation
1,CCc1ccc2c(c1)C1(NN=C(c3ccccc3)S1)C(=O)N2 (stereo unspecified),-1.92%
2,CCOc1nc(NCCN2CCOCC2)nc(Nc2ccc(C)cc2)n1,-6.53%
3,CC(C)(C)C(=O)Cn1c(NCCO)nc2ccccc21,0.17%
4,COc1cc(C2C(C(=O)OCCC#N)=C(C)NC3=C2S(=O)(=O)c2ccccc23)cc(OC)c1OC (stereo unspecified),26.2% (active)
5,Fc1ccc(CNc2nc3ccccc3n3nnnc23)cc1,-7.16%
6,O=C1CCCc2nn(-c3ccccc3)nc21,-3.05%
7,CCCn1c(=NC(C)=O)c(C(=O)OCC)cc2c(=O)n3ccccc3nc21,14.5%
8,N#C/C(=C/c1ccc(Cl)cc1)NC(=O)c1ccccc1,-4.04%
9,Cc1cc(C)c(S(=O)(=O)NCC2CCC(C(=O)NCc3ccc4c(c3)OCO4)CC2)c(C)c1 (stereo unspecified),-5.15%
10,COC(=O)c1cc(OC)c(OC)cc1NC(=O)CSc1ccc(C)cc1,-4.04%
11,O=C(CCCCCn1c(=O)[nH]c2ccccc2c1=O)NCCc1c[nH]c2ccccc12,-8.42%
12,O=C(O)COc1ccc(-c2nccc(-c3cccs3)n2)cc1,-4.12%
13,C=CCO/N=C(\C)c1c(O)c(C)c(-c2ccccc2)n(-c2ccccc2)c1=O,-3%
14,COc1ccc(C(=O)Nc2ccc(F)cc2F)cc1,-5.08%
15,COc1ccc(CCNC(=O)CN(c2ccccc2)S(C)(=O)=O)cc1OC,-5.51%
16,Cc1nn(Cc2ccc(C(=O)N3N=C(C(F)F)CC3(O)C(F)F)cc2)c(C)c1[N+](=O)[O-] (stereo unspecified),-4.76%
17,Cc1cc(C)n(-c2nc(O)cc(=O)[nH]2)n1,-4.33%
18,CN(C)CCCn1c(N)c(C#N)c2nc(C#N)c(C#N)nc21,12.8%
19,O=C(Nc1ccc(Br)c2cccnc12)c1ccc(Cn2cc([N+](=O)[O-])cn2)o1,-1.75%
20,Cc1c(CCO)c(=O)[nH]n1C(=O)c1c(F)cccc1F,-3.16%
21,CCc1nc(C)ccc1OCC(=O)N(CC)CC,-0.52%
22,O=C(CN1CCN(S(=O)(=O)c2ccc3ccccc3c2)CC1)NC(=O)NC1CCCCC1,-7.63%
23,CCn1cc(C(=O)NCC2COc3ccccc3O2)c2cc(OC)c(OC)cc2c1=O (stereo unspecified),19.9% (active)
24,Nc1nc(Br)c2ccccc2c1-c1ccc(F)cc1,4.89%
25,COc1ccc(N(CC(=O)N/N=C/c2cccs2)S(=O)(=O)c2ccc(OC)c(OC)c2)cc1,-7.16%
26,COc1ccc(/C=N/Nc2nc3ccccc3c(=O)[nH]2)cc1,-4.61%
